ATXN2 expr inh: ATXN2 expression inhibition; HEK-293 ATXN2-luciferase reporter, luminescence, 24 h; 360,000 compounds, 0.72% hits; Potency, µM (series often up to 57 µM), for inactives: at the highest dose activity change, negative = inhibition, most hits filed as inhibitors; further: on the % scale 0 is the no-effect control and ±100 the full control effect; nearly all actives have a fitted effect of over 55% in size
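ATXN2-luciferase reporter cells (luciferase flanked by upstream and downstream ATXN2 gene portions) were treated 24 h at 37 °C with compounds at up to 57 uM. SteadyGlo luminescence gave expression; GF-AFC fluorescence gave viability.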
S2 tox: viability counter-screen for ATXN expression inhibitors; S2 cells (HEK-293 line with an ATXN2-luciferase reporter) viability, CellTiter-Fluor protease fluorescence, 24 h; Potency, µM (titrated, usually from 56.7 µM), hits mostly cytotoxic; 400,000 compounds, 0.49% hits; further: nearly all actives have a fitted effect of over 40% in size
TGFb SMAD3 inh: blocks TGF-b signaling; 410,000 compounds, 1.2% hits; AID 588855; HepG2 CAGA-GFP TGF-b/SMAD3 reporter, GFP fluorescence, 18 h; TGF-beta stimulated, 500 pg/mL final; Potency, µM (highest dose often 46.1 µM), for the others: top-dose activity, negative = inhibition, hits mostly inhibitors; further: on the % scale 0 is the no-effect control and ±100 the full control effect; nearly all actives have a fitted effect of over 65% in size
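Cell-based qHTS in HEPG2 carrying a CAGA-GFP Smad reporter; compounds added before 500 pg/mL final TGF-beta, 18 h incubation at 37 degrees C, GFP fluorescence quantified per cell by imaging cytometry.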
A549 viability: kills or reduces viability of A549 cells in Nrf2 counter-screen | AID 504648 | A549 ARE-Fluc cells, CellTiter-Fluor viability, 18-24 h | 390,000 compounds, 0.16% hits | Potency, µM (titrated, usually from 46 µM), for inactives: at the highest dose activity change, negative = cytotoxicity, actives largely listed as inhibitors; further: on the % scale 0 is the no-effect control and ±100 the full control effect
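Cytotoxicity counterscreen: CellTiter-Fluor fluorescence was measured in A549 ARE_Fluc cells after 18-24 h of compound exposure in a concentration series. The subsequent BugLite luminescent read reports ARE-luciferase activity.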
HepG2 viability: kills HepG2 cells in TGF-b inhibitor counter-screen. HepG2 CAGA-GFP viability, ATP luminescence, 18 h. Potency, µM (highest dose often 46.1 µM), for inactives: top-dose activity change, negative = cytotoxicity, hits mostly cytotoxic. 410,000 compounds, 0.76% hits. AID 588856
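CellTiter-Glo luminescence gave cytotoxicity after 18 hours at 37 degrees C. The cells were HepG2 CAGA-GFP in 1% FBS DMEM, stimulated with 500 pg/mL TGF-beta after compound addition. %Activity was normalised to no-cell wells (complete cell-killing) and DMSO (no toxicity), and curves were fitted and classified.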
Nrf2 inh: Nrf2 pathway inhibition; A549 ARE-Fluc reporter, luciferase luminescence, 18-24 h; Potency, µM (series often up to 46 µM), for the others: at the highest dose activity change, negative = inhibition, usual class: inhibitors; 360,000 compounds, 2.1% hits; AID 504444; further: on the % scale 0 is the no-effect control and ±100 the full control effect; nearly all actives have a fitted effect of over 60% in size
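Two sequential reads on A549 ARE_Fluc cells exposed to compound for 18-24 h: a CellTiter-Fluor fluorescence read for viability, then a luciferase luminescence read for Nrf2/ARE activity.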
Active calls of the source: *; i = inactive; ? = inconclusive; · = no result given; [ ] = dose if it differs, or a comment. Compounds with a hit are over-represented: about 3.8% of the library has one in this group of screens. The call rests on the fitted dose curve; in most records, active means well fitted curve in the direction sought with a large enough effect; inconclusive means small, poorly fitted or top-dose-only effect, or another doubt; inactive means no such curve, though single readings can be large; an effect the other way counts as inactive or inconclusive. Potency means the concentration at half of the fitted maximal effect.

SMILES | ATXN2 expr inh | S2 tox | TGFb SMAD3 inh | A549 viability | HepG2 viability | Nrf2 inh
CN(C)CCC(=O)c1cccc(Br)c1 | · | ? | 14µM* | 0% | 11µM* | -4%
NC(=O)c1ccccc1NC(=O)c1ccc2c(c1)OCO2 | · | i | -4% | -6% | -50% | ?
COC(=O)C1=C(C)N(Cc2ccccc2)C(=NCc2cccc(Cl)c2)N[C@H]1c1ccccc1 | ? | 35µM* | ? | -3% | -96% | 17%
CCOc1ccc(OCC)c(NC(=O)CN(c2ccc(C)cc2)S(=O)(=O)c2c(C)noc2C)c1 | -3% | i | -1% | -8% | 19% | -25%
O=c1[nH]c(SCc2nc3c(cnn3-c3ccccc3)c(=O)[nH]2)nc2ccccc12 | 67% | i | 4% | -16% | -13% | ·
Cc1ccc(Sc2ncccc2COC(=O)NC(C)C)cc1 | 39%[11.3 µM] | i | 9% | -2% | 0% | 28%
COc1ccc(S(=O)(=O)N2CCN(CC(=O)Nc3sccc3C(N)=O)CC2)cc1OC | · | i | ? | 1% | -10% | -28%
COc1ccc(C(=O)Nc2nc(-c3nnn(-c4ccc(F)cc4F)c3C)ns2)cc1 | 11µM* | ? | ? | -28% | -36% | 0%
Oc1c(N=NC(=S)Nc2ccccc2F)c2ccccc2n1Cc1cccc(Cl)c1 | -10%[11.3 µM] | i | -9% | ? | -8% | ?
CCC(CO)Oc1cc(NCc2cccc(Cl)c2)c2ncn(C(C)C)c2c1 (stereo not drawn) | ? | ? | 20µM* | ? | -76% | ?
Cc1ccc(N(C(=O)Cc2c[nH]c3ccccc23)C(C(=O)NC2CCCCC2)c2ccco2)cc1 (stereo not drawn) | ? | ? | ? | ? | -41% | 18µM*
CCCCNc1c(-c2ccc(OC)c(SC(C)CC)c2)nc2cnccn12 (stereo not drawn) | ? | · | ? | -8% | -77% | ?
CCc1ccc(N2CC(c3nc4ccccc4n3Cc3ccccc3C)CC2=O)cc1 (stereo not drawn) | ? | ? | 10µM* | -7% | -26% | 15µM*
COCCCN(C(=S)Nc1cc(Cl)cc(Cl)c1)C(C)c1ccccn1 (stereo not drawn) | · | i | ? | 8% | 16µM* | ?
C[C@@H]1CN([C@H](C)CO)S(=O)(=O)c2ccc(Br)cc2O[C@@H]1CN(C)C(=O)Nc1ccc(C(F)(F)F)cc1 | ? | 22µM* | ? | · | -39% | ·
CCOc1ccc(NC(=O)CN2CCN(CC(=O)Nc3ccc(Cl)c(C(F)(F)F)c3)CC2)cc1 | ? | ? | ? | ? | 13µM* | ?
COc1ccc(/C=C(\C#N)C(=O)NCC2CCCO2)cc1OC (stereo not drawn) | 0% | i | 5% | -6% | -10% | ?
CN(Cc1ccccc1)S(=O)(=O)c1ccc(C(=O)Nc2nnc(C3CC3)o2)cc1 | -30% | i | -23% | -4% | -8% | ?
CCc1cc(CNC(=O)c2ccc3nc(Cc4ccc(OC)c(OC)c4)oc3c2)on1 | -9% | i | -10% | -9% | -14% | 21µM*
c1c2c(cc3sc(N4CCOCC4)nc13)OCCO2 | 6.3µM* | i | 0% | -5% | -58% | ?
Cc1[nH]n(-c2cccc3ccccc23)c(=O)c1C=Nc1ccc2[nH]c(=O)[nH]c2c1 | 0% | i | -7% | 9% | 15% | ·
